Assay results from PubChem BioAssay.
The source made the active and inactive calls.

Key:
[1] = small molecules captured by biotinylated probe aFSTL3 – biochemical, small-molecule microarray, fluorescence 635/667, stem cell growth factor project, primary screen (AID 1064); conditions: higher = more signal;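 also: measures binding of the biotinylated anti-FSTL3 antibody to printed compounds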
[2] = binders from COS7 lysate, DM2A8 probe, primary screen, torsin A project, cell lysate, small-molecule microarray, fluorescence 635/667 (AID 1065); conditions: higher = more signal, COS7 lysate expressing mutant human TOR1A
[3] = small molecules captured by biotinylated probe aFGF2 – biochemical, small-molecule microarray, fluorescence 635/667, stem cell growth factor project, primary screen (AID 1067); conditions: higher = more signal;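 also: measures binding of biotinylated aFGF2 protein to printed compounds on slides; z-score merges feature fluorescence and signal-to-noise across triplicate slides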
[4] = small molecules captured by biotinylated probe aFGF10 – biochemical, small-molecule microarray, fluorescence 635/667, stem cell growth factor project, primary screen (AID 1071); conditions: higher = more signal;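 also: score merges 667 nm spot intensity and signal to noise from triplicate slides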
[5] = molecular target: Neurogenic locus notch homolog protein 2 (Homo sapiens) (UniProt Q04721); experiment: small molecules binding Notch2 protein – biochemical, small-molecule microarray, 635 nm fluorescence, stem cell growth factors, primary screen (AID 1073); conditions: higher = more signal
Chain of Neurogenic locus notch homolog protein 2 (Homo sapiens) (Q04721 whole entry, looked up, canonical isoform): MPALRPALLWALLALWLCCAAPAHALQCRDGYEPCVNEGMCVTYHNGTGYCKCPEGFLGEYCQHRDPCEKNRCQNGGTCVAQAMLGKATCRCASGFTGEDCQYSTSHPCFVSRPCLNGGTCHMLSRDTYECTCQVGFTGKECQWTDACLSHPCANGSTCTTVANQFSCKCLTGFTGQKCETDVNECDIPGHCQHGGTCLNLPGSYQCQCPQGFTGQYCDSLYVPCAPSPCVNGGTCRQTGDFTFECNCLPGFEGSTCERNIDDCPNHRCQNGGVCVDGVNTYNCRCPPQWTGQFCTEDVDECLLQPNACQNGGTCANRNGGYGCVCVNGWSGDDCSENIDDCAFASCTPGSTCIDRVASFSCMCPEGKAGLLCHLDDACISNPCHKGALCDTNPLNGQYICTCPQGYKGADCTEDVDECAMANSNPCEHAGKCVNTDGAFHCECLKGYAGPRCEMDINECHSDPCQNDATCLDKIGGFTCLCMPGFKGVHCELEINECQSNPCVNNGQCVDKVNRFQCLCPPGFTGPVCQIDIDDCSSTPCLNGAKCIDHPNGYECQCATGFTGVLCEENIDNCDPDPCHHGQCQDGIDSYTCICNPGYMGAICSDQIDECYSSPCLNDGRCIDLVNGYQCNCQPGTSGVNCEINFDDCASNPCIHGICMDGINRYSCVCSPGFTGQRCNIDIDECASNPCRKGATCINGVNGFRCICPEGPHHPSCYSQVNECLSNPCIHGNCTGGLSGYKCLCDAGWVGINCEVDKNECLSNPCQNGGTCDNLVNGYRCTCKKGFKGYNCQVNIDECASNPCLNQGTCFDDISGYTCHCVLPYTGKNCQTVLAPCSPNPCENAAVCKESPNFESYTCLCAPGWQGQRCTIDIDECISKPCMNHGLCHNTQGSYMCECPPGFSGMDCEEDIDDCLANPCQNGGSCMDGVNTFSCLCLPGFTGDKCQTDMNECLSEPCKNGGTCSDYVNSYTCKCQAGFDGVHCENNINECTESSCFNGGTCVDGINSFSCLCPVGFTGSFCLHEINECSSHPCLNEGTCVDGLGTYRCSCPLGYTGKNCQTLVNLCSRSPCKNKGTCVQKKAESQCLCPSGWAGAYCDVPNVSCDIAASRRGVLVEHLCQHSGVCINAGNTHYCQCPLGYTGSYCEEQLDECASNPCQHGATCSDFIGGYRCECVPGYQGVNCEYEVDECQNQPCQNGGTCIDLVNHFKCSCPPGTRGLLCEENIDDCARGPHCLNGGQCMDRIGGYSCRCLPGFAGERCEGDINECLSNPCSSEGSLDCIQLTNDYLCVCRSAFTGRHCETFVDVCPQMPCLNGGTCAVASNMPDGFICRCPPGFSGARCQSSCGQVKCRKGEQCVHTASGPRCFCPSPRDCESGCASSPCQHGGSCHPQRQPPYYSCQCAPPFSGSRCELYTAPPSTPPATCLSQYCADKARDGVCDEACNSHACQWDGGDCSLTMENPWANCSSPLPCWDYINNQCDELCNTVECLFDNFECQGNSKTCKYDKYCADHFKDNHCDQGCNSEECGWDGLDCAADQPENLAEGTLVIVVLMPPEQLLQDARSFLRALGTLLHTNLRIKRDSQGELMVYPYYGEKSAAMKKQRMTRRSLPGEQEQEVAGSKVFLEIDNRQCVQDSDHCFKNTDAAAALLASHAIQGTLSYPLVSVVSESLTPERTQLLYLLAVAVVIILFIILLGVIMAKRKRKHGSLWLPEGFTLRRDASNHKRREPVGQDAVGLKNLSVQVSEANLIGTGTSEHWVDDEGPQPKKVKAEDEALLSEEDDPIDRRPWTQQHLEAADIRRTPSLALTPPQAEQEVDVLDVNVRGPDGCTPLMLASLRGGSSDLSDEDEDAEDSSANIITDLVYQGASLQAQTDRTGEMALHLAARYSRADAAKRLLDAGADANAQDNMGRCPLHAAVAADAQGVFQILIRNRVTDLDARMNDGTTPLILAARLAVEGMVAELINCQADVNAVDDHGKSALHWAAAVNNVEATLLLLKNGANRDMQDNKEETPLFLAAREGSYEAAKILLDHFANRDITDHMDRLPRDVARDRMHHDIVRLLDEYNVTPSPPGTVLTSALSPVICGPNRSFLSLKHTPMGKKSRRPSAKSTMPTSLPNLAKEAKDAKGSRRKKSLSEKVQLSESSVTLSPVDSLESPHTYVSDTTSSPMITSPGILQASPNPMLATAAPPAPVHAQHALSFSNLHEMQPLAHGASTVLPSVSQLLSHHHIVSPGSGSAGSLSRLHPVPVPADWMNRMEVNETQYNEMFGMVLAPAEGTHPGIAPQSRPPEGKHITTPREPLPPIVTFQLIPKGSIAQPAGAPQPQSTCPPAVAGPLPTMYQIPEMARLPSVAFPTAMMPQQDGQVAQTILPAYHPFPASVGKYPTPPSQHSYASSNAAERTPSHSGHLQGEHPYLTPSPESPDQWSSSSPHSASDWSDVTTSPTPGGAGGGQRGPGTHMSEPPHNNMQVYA

[6] = molecular target: Pro-neuregulin-1, membrane-bound isoform (Homo sapiens) (UniProt Q02297); experiment: small molecules binding neuregulin-1 protein – biochemical, small-molecule microarray, fluorescence 635/667, psychiatric disease protein project, primary screen (AID 1075); conditions: NRG1 binding, 635 nm fluorescence, higher = more signal;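 also: score combines 667 nm spot fluorescence with signal to noise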
Chain of Pro-neuregulin-1, membrane-bound isoform (Homo sapiens) (Q02297 whole entry, looked up, the tested form may be a part, canonical isoform): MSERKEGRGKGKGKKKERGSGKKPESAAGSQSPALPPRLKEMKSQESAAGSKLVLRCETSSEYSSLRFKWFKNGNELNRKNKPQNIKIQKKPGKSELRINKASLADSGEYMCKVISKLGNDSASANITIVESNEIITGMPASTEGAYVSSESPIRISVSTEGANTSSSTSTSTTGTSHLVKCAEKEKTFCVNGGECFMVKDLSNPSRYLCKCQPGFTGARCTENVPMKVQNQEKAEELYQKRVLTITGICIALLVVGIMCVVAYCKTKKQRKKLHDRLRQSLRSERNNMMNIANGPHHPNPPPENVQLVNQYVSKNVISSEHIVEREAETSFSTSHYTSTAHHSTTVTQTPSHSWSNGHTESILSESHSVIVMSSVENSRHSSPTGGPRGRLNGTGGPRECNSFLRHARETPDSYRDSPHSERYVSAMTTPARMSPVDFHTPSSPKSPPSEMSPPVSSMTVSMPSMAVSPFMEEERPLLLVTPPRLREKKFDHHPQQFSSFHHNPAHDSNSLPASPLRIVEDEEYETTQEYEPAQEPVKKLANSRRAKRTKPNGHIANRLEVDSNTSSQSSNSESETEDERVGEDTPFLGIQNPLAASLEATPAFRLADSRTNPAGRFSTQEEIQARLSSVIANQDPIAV

[7] = test system: Neuregulin-1 EGF-like domain; experiment: small molecules binding NRG1 EGF domain – biochemical, small-molecule microarray, 635 nm fluorescence, primary screen (AID 1081); conditions: higher = more signal;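 also: binding of the protein to compounds printed on small-molecule microarray slides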
[8] = FRG1 expression reporter modulators in myotubes – cell-based, C2C12 myotubes, firefly/Renilla luciferase, luminescence, FRG1 inhibition for FSHD, primary screen (AID 1084); conditions: FRG1 promoter luciferase, higher = more signal, called active from +8 up or from −8 down
[9] = small molecules captured by biotinylated probe aFST – biochemical, small-molecule microarray, fluorescence 635/667, stem cell growth factor project, primary screen (AID 1086); conditions: higher = more signal;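 also: score merges 667 nm fluorescence with signal-to-noise of each printed compound spot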
[10] = binders of probe aHhip on microarray, primary screen, stem cell growth factor project, biochemical, small-molecule microarray, fluorescence 635/667 (AID 1087); conditions: higher = more signal;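 also: score merges spot fluorescence at 667nm with spot signal to noise ratio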

Row | SMILES | composite z-score [1] | composite z-score [2] | composite z-score [3] | composite z-score [4] | composite z-score [5] | composite z-score [6] | composite z-score [7] | z-score [8] | composite z-score [9] | composite z-score [10]
1 | O=C1C2C=CC(C(O)c3cccc(O)c3)N(Nc3ccccc3)C2C(=O)N1c1ccccc1 (stereo not given) | -0.0667 | -0.73 | -0.0901 | 0.212 | 1.08 | 0.977 | 1.11 | 1.23 (inactive) | 0.35 | -0.0003
2 | COCCOC(=O)N1C(=O)[C@@]2(c3ccccc31)[C@H](c1ccccc1OCCO)N1[C@H](c3ccccc3)[C@H](c3ccccc3)OC(=O)[C@H]1[C@@H]2C(=O)N1CCCCCCC1 | 4.11 | 2.32 | 0.959 | 1.32 | 1.78 | 2.25 | 1.39 | -3.81 (inactive) | 3.36 | 2.53
3 | C[C@]1(C(=O)NCCN2CCOCC2)c2ccccc2C(=O)N(Cc2cc(F)cc(C(F)(F)F)c2)[C@H]1c1ccc(CO)cc1 | 0.0545 | 0.933 | -0.141 | -0.762 | -0.387 | 1.06 | 1.47 | -1.54 (inactive) | 1.16 | -0.0994
4 | CCCCCN1CC=CC23O[C@@H]4C=CCOC(=O)[C@@H]4[C@H]2C(=O)N(CCO)[C@@H]3C1=O (stereo not given in full) | 0.388 | 0.483 | -0.177 | 0.162 | -1.27 | 1.6 | 1.48 | -0.0097 (inactive) | -0.455 | -0.199
5 | COCCOC(=O)N1C(=O)[C@@]2(c3cc(C#CC4(O)CCCCCC4)ccc31)[C@H](c1ccc(OCCO)cc1)N1[C@H](c3ccccc3)[C@H](c3ccccc3)OC(=O)[C@H]1[C@@H]2C(=O)Nc1nc2ccccc2s1 | 0.676 | 0.54 | -0.0234 | 0.874 | 1.32 | 0.526 | 1.04 | 3.79 (inactive) | 1.08 | 0.245
6 | COc1cc(NN2C(C(O)C3CCCCC3)C=CC3C(=O)N(c4ccccc4)C(=O)C32)cc(OC)c1OC (stereo not given) | 1.44 | -0.28 | -0.116 | 0.56 | 1.7 | 1.67 | 1.18 | 0.374 (inactive) | 0.964 | -0.202
7 | C=C(COC)C(=O)CC[C@H](OC(=O)c1cccnc1)c1ccc(CO)o1 | -0.403 | -0.049 | -0.124 | 0.842 | 0.574 | 0.57 | 1.12 | 0.292 (inactive) | 0.34 | -0.0994
8 | COCCOC(=O)N1C(=O)[C@@]2(c3cc(C#CCCO)ccc31)[C@H](c1ccccc1OCCO)N1[C@H](c3ccccc3)[C@H](c3ccccc3)OC(=O)[C@H]1[C@@H]2C(=O)N1CCCCCCC1 | 2.91 | 0.821 | 0.452 | 0.413 | 1.14 | 1.72 | 1.32 | -3.3 (inactive) | 2.59 | 2.43
9 | C=C(COC)/C(=C/C[C@H](OC(C)=O)c1cccc(OCCO)c1)c1cnc2ccccc2c1 | -0.194 | 0.569 | -0.0325 | 1.05 | 1.26 | 0.743 | 1.11 | 1.46 (inactive) | 0.654 | 0.107
10 | NC(=O)[C@@H]1[C@H]2C(=O)O[C@H](c3ccccc3)[C@H](c3ccccc3)N2[C@H](c2ccc(OCCO)cc2)[C@@]12C(=O)Nc1ccc(C#CCCO)cc12 | 0.398 | 0.165 | 0.0122 | 0.786 | 0.472 | 1.23 | 1.22 | 1.62 (inactive) | -0.222 | -0.236
11 | CCCNC(=O)[C@@]1(Sc2ccc(C)cc2)CC(=O)N(C(C)C)[C@@H]1c1ccc(CO)cc1I | 1.2 | 0.0023 | -0.104 | -0.77 | -1.06 | 1.98 | -0.0039 | -0.733 (inactive) | -0.433 | -0.0994
12 | CC1CC/C=C\[C@H]2OC34C=CCN(C(C)(C)C)C(=O)[C@H]3N(C(CO)C(C)C)C(=O)[C@@H]4C2C(=O)O1 (stereo not given in full) | -0.259 | 2.01 | -0.141 | 0.323 | -0.147 | 0.867 | 1.5 | 1.44 (inactive) | -0.0219 | -0.318
13 | [N-]=[N+]=Nc1ccccc1C[C@@]1(C(=O)O)N=C(c2ccc(OCCCO)cc2)O[C@@H]1c1ccccc1N=[N+]=[N-] | 0.943 | 0.211 | 0.0171 | 0.325 | 1.37 | 1.95 | 1.21 | -0.22 (inactive) | 1.36 | -0.283
14 | CCOC(=O)C[C@H]1[C@H](OC(=O)c2ccc(-c3ccccc3)cc2)[C@@H](NC(=O)Cc2ccc(OC)cc2)c2cc(OCCCO)ccc2N1C(=O)Cc1ccc(OC)cc1 | -0.278 | -0.236 | -0.101 | 0.102 | 0.216 | 0.243 | -0.29 | -0.362 (inactive) | 0.3 | -0.154
15 | C=C(/C(=C/C[C@H](OC(=O)c1ccncc1)c1cccc(OCCO)c1)c1cnc2ccccc2c1)C(C)C | 0.0581 | 0.857 | -0.0448 | 1.34 | 1.41 | 1.07 | 0.884 | -2.64 (inactive) | 0.157 | 0.0695
16 | CCCCCCCCCCC(O)C1C=CC2C(=O)N(C)C(=O)C2N1Nc1cc(OC)c(OC)c(OC)c1 (stereo not given) | 0.736 | -0.157 | -0.194 | -0.873 | -0.717 | 0.55 | -0.199 | 0.507 (inactive) | 0.0296 | -0.21
17 | O=C1N[C@@H](Cc2ccccc2)C(=O)N2[C@@H]1C[C@@H](C(=O)O)[C@H]2c1ccc(O)cc1 | 0.106 | 0.726 | -0.0773 | 0.473 | 0.0865 | 1.77 | 1.37 | 4.65 (inactive) | 0.661 | -0.257
